Where “and” joins values, the source holds several entries; their conditions need not be identical. Equal entries are not always repeated. Out of some 410,000 compounds screened, about 18,000 (4.4%) were called active. Another 7% or so got no clear call; they are omitted. The sample holds actives, similar compounds and a random draw of the others, so the mix is not that of the screen. No stated cut-off is given here; in the data, active means activity change below about -60%; inconclusive means no clear call, values can overlap the other calls; inactive means above about -39%. More than one record can exist for a structure, and the calls need not agree.
Assay: qHTS Assay for inhibitors of the human cytomegalovirus (HCMV)
Settings: HFF cells, HCMV-luciferase reporter, 72 h; at 57.5 µM; stronger effect = lower value
In short: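 HFF cells seeded 16 h at 37C, treated with compounds, infected with luciferase-reporter HCMV at MOI 1 PFU/cell; luciferase read at 72 h post infection, normalized to buffer-only and Salinomycin controls.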
In the case of `Cc1ccc(CCNC(=O)c2ccc(CNS(=O)(=O)c3ccc(C)cc3)cc2)cc1`, the activity change, negative = inhibition is reported as -11.4% (inactive). With `O=C(Nc1ccn(Cc2ccccc2)n1)c1n[nH]c([N+](=O)[O-])c1Cl` the activity change, negative = inhibition was -0.724% (inactive). For `CCCN(CCC)S(=O)(=O)c1ccc(C(=O)Nc2sc3c(c2C(=O)OC)CCN(CC)C3)cc1`, the activity change, negative = inhibition was -35.8% (inactive). In the case of `CCC(=O)N1CCc2cc(S(=O)(=O)NC(CC(C)C)C(=O)NCCc3cccc(C)c3)ccc21` (configuration not stated), the activity change, negative = inhibition is reported as -11.4% (inactive). For `C/C(=N\NC(=O)c1ccoc1C)c1ccccc1O`, the activity change, negative = inhibition was -91.4% (active). In the case of `COc1ccc(NC(=O)C[C@H]2C(=O)N(CCc3ccccc3)C[C@@H]2C)cc1`, the activity change, negative = inhibition is reported as 5.53% (inactive). In the case of `Cc1cc(C)c2nc(SCC(=O)N(C)C3CCS(=O)(=O)C3)cc(C)c2c1` (configuration not stated), the activity change, negative = inhibition is reported as 25.8% (inactive). In the case of `COc1ccc(-c2cc(=O)oc3cc(OC(C)C(=O)NCC4CCC(C(=O)O)CC4)ccc23)cc1` (configuration not stated), the activity change, negative = inhibition is reported as 5.3% (inactive). In the case of `COC(=O)c1ccccc1NC(=O)c1cc(-c2ccccc2O)no1`, the activity change, negative = inhibition is reported as -14.2% (inactive). With `Cn1c(SCc2c(F)cccc2Cl)nnc1-c1cnccn1` the activity change, negative = inhibition was -2.73% (inactive). In the case of `C[C@@H]1CN([C@H](C)CO)C(=O)CCCn2cc(nn2)CO[C@H]1CN(C)C(=O)Nc1ccc(N2CCCCC2)cc1`, the activity change, negative = inhibition is reported as 5.98% (inactive). In the case of `CCN1/C(=C\c2ccc3ccccc3[n+]2CC)Sc2cc(C)ccc21`, the activity change, negative = inhibition is reported as -99.8% (active). With `CCOc1ccc2c(=O)c(-c3ccc4c(c3)OCCCO4)c(C)oc2c1` the activity change, negative = inhibition was 20.1% (inactive). For `CC1CC(C)CN(C/C=C/c2ccccc2[N+](=O)[O-])C1` (configuration not stated), the activity change, negative = inhibition was 71.9% (inactive). For `CCCCC(CC)CNC(=O)C1CCN(S(=O)(=O)c2cccc3nsnc23)CC1` (configuration not stated), the activity change, negative = inhibition was -8.64% (inactive). For `CN(C)CCCNC(=O)/C=C/c1ccc(OCc2c(F)cccc2Cl)cc1`, the activity change, negative = inhibition was -62.7% (active). With `CCOc1ccc(Nc2c(S(=O)(=O)c3ccccc3)cnc3ccccc23)cc1` the activity change, negative = inhibition was -70% (active). For `COC(=O)c1ccccc1NS(=O)(=O)c1ccc2c(c1)CCCN2C(C)=O`, the activity change, negative = inhibition was -2.94% (inactive). With `COc1ccccc1Nc1nc(N)nc(N)c1S(=O)(=O)c1ccccc1` the activity change, negative = inhibition was 21.5% (inactive). In the case of `Cc1cc(C)c(/C=C/c2onc(C)c2S(=O)(=O)N2CCC(C(=O)Nc3ccc(Cl)cc3C)CC2)c(C)c1`, the activity change, negative = inhibition is reported as -20.3% (inactive). For `CC[C@]1(O)C[C@@H]2CN(CCc3c([nH]c4ccccc34)[C@@](C(=O)OC)(c3cc4c(cc3OC)N(C)[C@H]3[C@@](O)(C(=O)OC)[C@H](OC(C)=O)[C@]5(CC)C=CCN6CC[C@]43[C@@H]65)C2)C1`, the activity change, negative = inhibition was -99.7% (active). With `O=C(O)c1c(CNCc2cccc(F)c2)c2ccccc2n1Cc1ccccc1` the activity change, negative = inhibition was 8.63% (inactive). In the case of `CC1CCN(c2nc3ccc(C(=O)N4CCN(c5ccccc5)CC4)cc3s2)CC1`, the activity change, negative = inhibition is reported as 31.7% (inactive). For `COc1cccc(C(=O)N2CCC(n3nccc3NC(=O)C3CCOC3)CC2)c1` (configuration not stated), the activity change, negative = inhibition was -18.9% (inactive). For `O=c1c2ccccc2nc2n1C(CSc1ccc(Cl)cc1)CN2` (configuration not stated), the activity change, negative = inhibition was 59.6% (inactive). With `CCN1C(=O)N[C@@H](CCc2ccccc2)C(C(=O)OC)=C1C` the activity change, negative = inhibition was -1.16% (inactive). For `CN(CC(=O)Nc1ccccc1F)S(=O)(=O)c1ccc2c(c1)c(=O)n(C)c(=O)n2C`, the activity change, negative = inhibition was 3.4% (inactive). For `CCN(CC)S(=O)(=O)c1ccc2c(c1)N(CC(=O)NCc1ccccc1)C(=O)CS2`, the activity change, negative = inhibition was -9.16% (inactive). In the case of `COc1ccc(Cn2ccnc2SCC(=O)NCc2ccco2)cc1`, the activity change, negative = inhibition is reported as -17.3% (inactive). For `COC(=O)c1ccc(OC)c(Cn2c(=O)n(Cc3ccccc3)c(=O)c3c2c2cc(OC)ccc2n3C)c1`, the activity change, negative = inhibition was 7.51% (inactive). In the case of `COc1cccc(CNS(=O)(=O)c2ccc3c(c2)CC(C)N3C(=O)C2CCC2)c1` (configuration not stated), the activity change, negative = inhibition is reported as -33.4% (inactive) and -60.7% (active). For `COc1ccc(CNc2nc(-c3ccc(Cl)cc3)nn2S(=O)(=O)c2ccc(C)cc2)cc1`, the activity change, negative = inhibition was 9.27% (inactive). With `O=C(Cc1ccc(Cl)cc1)NCCN1CCN(C(=O)Cc2ccc(Cl)cc2)CC1` the activity change, negative = inhibition was -18.4% (inactive). In the case of `CCCn1c2ccccc2c2cnn(CC(=O)NCCCN3CCCCC3CC)c(=O)c21` (configuration not stated), the activity change, negative = inhibition is reported as 5.34% (inactive) and -76.4% (active). With `CCC(=O)N1CCc2cc(S(=O)(=O)NC(Cc3ccccc3)C(=O)NCc3ccccc3)ccc21` (configuration not stated) the activity change, negative = inhibition was -22.7% (inactive). In the case of `Cc1cc(-c2n[nH]c(=S)n2/N=C/C(Br)=C/c2ccccc2)n[nH]1`, the activity change, negative = inhibition is reported as -95% (active). For `CCCOC(=O)c1c(NC(=O)c2cc3nc(-c4ccc(OC)cc4)cc(C(F)(F)F)n3n2)sc2c1CCCC2`, the activity change, negative = inhibition was -2.77% (inactive). For `Cc1cccc(NC(=O)c2ccc(COc3ccccc3[N+](=O)[O-])o2)n1`, the activity change, negative = inhibition was -4.62% (inactive). With `CC1=NNC(=O)C1CC(=O)N/N=C/c1ccncc1` (configuration not stated) the activity change, negative = inhibition was 42.5% (inactive). With `COc1ccccc1C(=O)OCC(=O)NCCNC(=O)COC(=O)c1ccccc1OC` the activity change, negative = inhibition was -25.9% (inactive). In the case of `Cc1cc(NC(=O)c2cc(-c3cccs3)on2)nn1Cc1ccc(Cl)cc1`, the activity change, negative = inhibition is reported as -28.3% (inactive). In the case of `O=C(NC(Nc1nc2ccc([N+](=O)[O-])cc2s1)(C(F)(F)F)C(F)(F)F)c1ccccc1`, the activity change, negative = inhibition is reported as -103% (active). With `Cc1ccc(S(=O)(=O)c2cn(Cc3ccccc3)c3cc(N4CCCC4)c(F)cc3c2=O)c(C)c1` the activity change, negative = inhibition was 10.5% (inactive). With `COC(=O)c1ccc(-c2nc3cc(NC(C)=O)ccc3o2)cc1` the activity change, negative = inhibition was 13.5% (inactive). With `Cc1ccc(C(CNC(=O)Nc2ccccc2)N2CCN(C)CC2)cc1` (configuration not stated) the activity change, negative = inhibition was -29.6% (inactive). For `O=C(Nc1ccc(C(=O)OCc2cc(=O)n3nc(C4CC4)sc3n2)cc1)c1ccc(F)cc1`, the activity change, negative = inhibition was 7.95% (inactive). With `O=S(=O)(c1cccc2nonc12)N1CCN(c2cccc(Cl)c2)CC1` the activity change, negative = inhibition was -25.7% (inactive). In the case of `O=C(CCc1cn(Cc2ccc(F)cc2)c2ccccc12)NC1CCCCC1`, the activity change, negative = inhibition is reported as 4.53% (inactive). With `CC1(C)CN(CCc2ccccc2)C(=O)[C@H]1CC(=O)Nc1ccc(Br)cc1` the activity change, negative = inhibition was 8.25% (inactive). With `O=C(C1CCC1)N1C[C@H]2[C@@H](c3ccccc31)[C@@H](CO)N2C(=O)c1ccccc1F` the activity change, negative = inhibition was 27.8% (inactive). In the case of `O=C(NCc1ccccc1Cl)C1=Cc2cc(Br)ccc2OC1`, the activity change, negative = inhibition is reported as -3.65% (inactive). In the case of `CCc1cnc2c(c1SCC(=O)N1CCC(C)CC1)c(=O)n(C)c(=O)n2C`, the activity change, negative = inhibition is reported as -18.2% (inactive). In the case of `O=C(NCc1ccc(F)cc1)c1ccc2nc(N3CCCCC3)sc2c1`, the activity change, negative = inhibition is reported as 65.5% (inactive). In the case of `O=c1o[nH]c(-c2ccccc2)c1N=Nc1c(F)cccc1Cl`, the activity change, negative = inhibition is reported as -12.9% (inactive). With `O=C1N=C(N2CCOCC2)S/C1=C\C=C/c1ccccc1` the activity change, negative = inhibition was -102% (active). For `CCN1CCN(Cc2nc3c(c(=O)n(C)c(=O)n3C)n2CC(=O)c2ccccc2)CC1`, the activity change, negative = inhibition was -5.14% (inactive). With `CN(c1ccc2nc3ccccc3c(=O)n2n1)C1CCCCC1` the activity change, negative = inhibition was -90% (active).

Source: PubChem BioAssay AID1259415 (National Center for Advancing Translational Sciences (NCATS), 2018)
On the % scale 0 is the no-effect control and ±100 the full control effect.
